Compound activity (PubChem)
An excerpt weighted towards active compounds, which were near 8% of everything screened.
MARV entry inh: blocks Marburg virus binding or cell entry | Marburg virus pseudotype entry/binding inhibition, cell-based | Potency, µM (top dose mostly 49.2 µM), without a hit: at the highest dose activity change, negative = inhibition, usual class: inhibitors | 18,000 tested, 6.5% active
LASV entry inh: inhibitors of Lassa virus binding or entry into cells. Lassa virus pseudotyped entry inhibition, cell-based qHTS. Potency, µM (top dose mostly 49.2 µM), inactives show top-dose activity change, negative = inhibition, hits mostly inhibitors. 18,000 tested, 4.1% active. AID 720533
An asterisk follows results filed as active; ? = inconclusive; ! = not confirmed by another sample; [ ] = another dose, or the depositor's remark. Calls come from the whole dose curve; tested in HEK293 cells. % is set by controls: 0 for no effect and ±100 for the full control effect; potency is the fitted concentration of half-maximal effect.

SMILES | MARV entry inh | LASV entry inh
CC(=O)Nc1ccc(OCCOCCOc2ccc(NC(C)=O)cc2)cc1 | 4.5% | ?
CS(=O)(=O)Nc1cc2occ(NC=O)c(=O)c2cc1Oc1ccccc1 | 18.3% | 13.5%
Cc1c(C(=O)NCC2(c3ccccc3)CCOCC2)cnn1-c1nccc(-c2ccco2)n1 | 27.6% | -8.5%
Cc1cccnc1-c1cccc2c1OC(CNC(=O)/C=C/c1cccs1)C2 (configuration not stated) | -2.5% | 2.8%
CC[C@H]1OC(=O)C[C@@H](O)[C@H](C)[C@@H](O[C@@H]2O[C@H](C)[C@@H](O[C@H]3C[C@@](C)(O)[C@@H](O)[C@H](C)O3)[C@H](N(C)C)[C@H]2O)[C@@H](CC=O)C[C@@H](C)C(=O)/C=C/C(C)=C/[C@@H]1CO[C@@H]1O[C@H](C)[C@@H](O)[C@@H](OC)[C@H]1OC | -19.5% | 0.7%
CC(=O)O[C@H]1C[C@H](O[C@H]2[C@@H](O)C[C@H](O[C@H]3[C@@H](O)C[C@H](O[C@H]4CC[C@@]5(C)[C@H](CC[C@@H]6[C@@H]5C[C@@H](O)[C@]5(C)[C@@H](C7=CC(=O)OC7)CC[C@]65O)C4)O[C@@H]3C)O[C@@H]2C)O[C@H](C)[C@H]1O[C@@H]1O[C@H](CO)[C@@H](O)[C@H](O)[C@H]1O | ? | 0.0501µM*
COc1ccc2c(=O)ccoc2c1 | 16.6% | 2.2%
O=C1c2ccccc2C(=O)c2c(O)ccc(O)c21 | -2.5% | 1.8%
O=C(N[C@@H]1c2ccccc2C2(CCN(C(=O)c3ccc4c(c3)OCCO4)CC2)[C@H]1O)c1cccnc1 | -2.7% | 1.5%
CC(C)[C@H](CO)Nc1nc(Nc2cccc(Cl)c2)c2ncn(C(C)C)c2n1 | -10.8% | 28.2µM*
COc1ccc2c(c1)[C@@]1(OCCC=C[C@@H]1C)C(=O)N2Cc1ccc(F)cc1 | 27.7%[8.59 µM] | 39.8%[8.59 µM]
CCCCNCC(O)c1ccc(O)cc1 (configuration not stated) | 5.7% | -2.1%
COc1cc(-c2ccc(C)cc2)cc2c1OCCN(C(=O)CCn1ccc(C)n1)C2 | 0.5% | 7.4%
Fc1ccc(C(OCCN2CCN(C/C=C/c3ccccc3)CC2)c2ccc(F)cc2)cc1 | 8.91µM* | 15.8µM*
CN(C)CCCSC(=N)N | 14.1µM*! | -0.7%
CC[C@H](C)[C@H](NC(=O)[C@H](CC(C)C)NC(=O)[C@@H](N)CO)C(=O)NCC(=O)N[C@@H](CCCCN)C(=O)N[C@H](C(=O)O)C(C)C | -9.4% | -4.3%
Cc1cccc(C2=NN(c3ccc(Br)cc3)[C@@H](C(=O)N3CCOC3=O)[C@@H]2c2ccccc2)c1 | -21.3% | -8.7%
CCO[C@H](c1cc(OC)cc([N+](=O)[O-])c1OC)[C@H](C)C=CCC(=O)OC | 1.4%[8.59 µM] | 3.1%[8.59 µM]
CCCCCCCCCCCCC/C=C/[C@@H](O)[C@@H](N)COP(=O)(O)O | -17.0% | ?
CC(O)CN(CCN(CC(C)O)CC(C)O)CC(C)O (configuration not stated) | 1.4% | -16.7%
CC(C)(C)OC(=O)N1CCC(C(=O)Nc2cccc(C(=O)NCCCc3ccccc3)c2)CC1 | -16.9% | 4.0%
OCc1ccc(Cl)cc1Cl | 18.0% | -19.2%
COc1ccc(CNc2nc(NCc3ccc(OC)cc3)c3ncn(C4CCCCC4)c3n2)cc1 | 3.55µM* | ?
O=S(=O)(O)c1ccc2c(c1)-c1nc-2nc2[nH]c(nc3nc(nc4[nH]c(n1)c1ccc(S(=O)(=O)O)cc41)-c1ccc(S(=O)(=O)O)cc1-3)c1ccc(S(=O)(=O)O)cc21 | 1.26µM* | ?
CCNC(=O)[C@@H]1CCCN1C(=O)[C@H](CCCN=C(N)N)NC(=O)[C@H](CC(C)C)NC(=O)[C@@H](Cc1c[nH]c2ccccc12)NC(=O)[C@H](Cc1ccc(O)cc1)NC(=O)[C@H](CO)NC(=O)[C@H](Cc1c[nH]c2ccccc12)NC(=O)[C@H](Cc1cnc[nH]1)NC(=O)[C@@H]1CCC(=O)N1 | ? | 3.16µM*
O=C1c2ccccc2C(=O)C1c1ccc(F)cc1 | 1.1% | -10.9%
CC1=CC[C@@H](COc2ccccc2)O[C@@]2(C1)C(=O)N(Cc1ccc(Br)cc1)c1cccc(Br)c12 | 46.4%[8.59 µM] | 10.3%[8.59 µM]
